This note sets out measurements from PubChem BioAssay (NCI).

Some test systems named below: DU-145 prostate; MALME-3M melanoma; MDA-MB-231 breast; RXF 393 renal; SF-268 CNS; SF-295 CNS; SF-539 CNS; UACC-257 melanoma; M14 melanoma; HCT-15 colon; HT29 colon; SNB-75 CNS; SNB-19 CNS; U251 CNS; PC-3 prostate; UACC-62 melanoma; LOX IMVI melanoma; SK-MEL-28 melanoma.
Common to all, as to test: NCI-60 one-dose screen, 48 h (100 = growth as untreated, 0 = no growth, -100 = all killed)
What all share (conditions): 10 µM unless noted

Compounds without any hit were thinned out: in the full panel of roughly 83,000, 20% have a hit.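 Note: values are percent growth. 100 is the growth of untreated cells, values between 100 and 0 indicate rising inhibition; between -100 and 0 indicates cell death.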 Values without a mark were called inactive. Active and inactive are the calls of the source. How the source made its calls: active means growth percent below 10; inactive means the rest.

Consider `Cc1cc(N2CCSCC2)nc(NC2CCCC(Nc3ccnc4cc(Cl)ccc34)C2)n1` (stereo not given), for which the growth was 19.7% in the test with DU-145 prostate; -86.1% (active) with MALME-3M melanoma; -75.7% (active) in the test with MDA-MB-231 breast; -73.7% (active) in the test on RXF 393 renal; -39.9% (active) in the test with SF-268 CNS; -78.6% (active) in the test on SF-295 CNS. In addition, the growth in the test with SF-539 CNS is -93.1% (active); in the test on UACC-257 melanoma, -79.3% (active); with M14 melanoma, -88.5% (active); with HCT-15 colon, -67.8% (active); with HT29 colon, -58.7% (active); with SNB-75 CNS it was -60.1% (active). The growth in the test on SNB-19 CNS was 1.4% (active); with U251 CNS, -65.7% (active); with PC-3 prostate, -45.7% (active); in the test with UACC-62 melanoma it was -87.8% (active); in the test on LOX IMVI melanoma it was -84.8% (active); with SK-MEL-28 melanoma, -79.9% (active).

On to `CCOC(=O)c1c(C(=O)OCC)c2cc(-c3ccn4c(C(=O)c5ccccc5)c(C(=O)OCC)c(C(=O)OCC)c4c3)ccn2c1C(=O)c1ccccc1`, for which the growth was 100% with DU-145 prostate; 87.3% in the test on MALME-3M melanoma; 82.8% with MDA-MB-231 breast; 96.7% in the test on RXF 393 renal; 85% in the test with SF-268 CNS; 106% in the test with SF-295 CNS. In addition, the growth was 89.9% with SF-539 CNS; 95.1% in the test with UACC-257 melanoma; 101% in the test on M14 melanoma; 95.6% in the test on HCT-15 colon; 97.3% with HT29 colon; 84.1% with SNB-75 CNS. Also, the growth in the test with SNB-19 CNS is 100%; with U251 CNS it was 99.7%; in the test with PC-3 prostate, 80.6%; in the test on UACC-62 melanoma, 85.2%; in the test with LOX IMVI melanoma it was 85.1%; in the test on SK-MEL-28 melanoma, 113%.

Take `Cn1ccnc1C(=O)/C=C/c1ccc(CC(=O)Nc2ccccc2)cc1`: the growth in the test with DU-145 prostate was 10.3%; in the test on MALME-3M melanoma, 72.8%; in the test on MDA-MB-231 breast, 12.6%; with RXF 393 renal, 12.1%; in the test on SF-268 CNS it was 10.6%; in the test with SF-295 CNS, 26.2%. The growth was -18.5% (active) in the test on SF-539 CNS; 78.7% with UACC-257 melanoma; 27.8% with M14 melanoma; 6.26% (active) in the test with HCT-15 colon; 5.1% (active) with HT29 colon; 11.3% with SNB-75 CNS. Besides, the growth was 10.3% in the test on SNB-19 CNS; 7.03% (active) in the test on U251 CNS; 25.7% with PC-3 prostate; 26.7% in the test on UACC-62 melanoma; 8.77% (active) in the test on LOX IMVI melanoma; 55% in the test on SK-MEL-28 melanoma.

`COc1ccc(SC2c3ccc(C)cc3Oc3nc(N)c(C#N)c(N)c32)cc1` (stereo not given): the growth in the test with DU-145 prostate is -88.3% (active); with MALME-3M melanoma, -87.6% (active); with MDA-MB-231 breast it was -86.5% (active); in the test with RXF 393 renal it was -69.2% (active); in the test with SF-268 CNS it was 2.01% (active); in the test with SF-295 CNS, 44.8%. Besides, the growth in the test on SF-539 CNS is -75.4% (active); with UACC-257 melanoma, -74.8% (active); with M14 melanoma, -76.5% (active); in the test with HCT-15 colon, -79.9% (active); in the test on HT29 colon, -65.1% (active); in the test on SNB-75 CNS it was -45.5% (active). In addition, the growth with SNB-19 CNS was -69.3% (active); with U251 CNS it was -93.3% (active); in the test on PC-3 prostate, -67.9% (active); in the test with UACC-62 melanoma it was -46.2% (active); in the test with LOX IMVI melanoma, -94.3% (active); in the test with SK-MEL-28 melanoma, -82.3% (active).

On to `CC(=O)c1cc2c(N)c(C(=O)Nc3cccc4ccccc34)sc2nc1C`, for which the growth in the test on DU-145 prostate was 15.5%; in the test with MALME-3M melanoma it was 56.2%; in the test with MDA-MB-231 breast, 26.2%; with RXF 393 renal it was 10.4%; in the test with SF-268 CNS, 56.3%; in the test with SF-295 CNS it was 19.8%. Besides, the growth in the test on SF-539 CNS is -15% (active); with UACC-257 melanoma it was 59.8%; with M14 melanoma it was 3.93% (active); with HCT-15 colon, 33.8%; with HT29 colon it was 5.75% (active); in the test with SNB-75 CNS, 19.8%. The growth in the test with SNB-19 CNS was 21.7%; in the test with U251 CNS, 15.3%; with PC-3 prostate, 17.5%; in the test with UACC-62 melanoma, 23.5%; in the test on LOX IMVI melanoma, 41.1%; in the test with SK-MEL-28 melanoma, 67.2%.

Consider `Cc1cc(N2CCN(C)CC2)nc(NC2CCCC(Nc3ccnc4cc(Cl)ccc34)C2)n1` (stereo not given), for which the growth is 16.9% in the test on DU-145 prostate; -82.9% (active) in the test with MALME-3M melanoma; -76.4% (active) with MDA-MB-231 breast; -62.2% (active) with RXF 393 renal; -2.4% (active) with SF-268 CNS; -71.8% (active) in the test on SF-295 CNS. Also, the growth in the test with SF-539 CNS was -84.3% (active); in the test with UACC-257 melanoma it was -73.6% (active); with M14 melanoma, -86.4% (active); in the test with HCT-15 colon, -35.7% (active); in the test with HT29 colon, -53.1% (active); with SNB-75 CNS, -25.6% (active). Besides, the growth in the test on SNB-19 CNS was 9.07% (active); with U251 CNS it was -51.4% (active); in the test on PC-3 prostate, 8.55% (active); in the test with UACC-62 melanoma, -90.7% (active); with LOX IMVI melanoma it was -81.8% (active); with SK-MEL-28 melanoma, -75.8% (active).

`Clc1ccc2nc3nc4ccc[nH]c4cc3c2c1`: the growth is 100% in the test with DU-145 prostate; 87.2% with MALME-3M melanoma; 99.6% with MDA-MB-231 breast; 116% in the test with RXF 393 renal; 97.9% in the test on SF-268 CNS; 101% in the test on SF-295 CNS. The growth in the test with SF-539 CNS is 83.7%; in the test with UACC-257 melanoma, 85.8%; with M14 melanoma, 106%; in the test on HCT-15 colon, 69.3%; with HT29 colon, 83.8%; with SNB-75 CNS it was 88.8%. The growth is 89% with SNB-19 CNS; 82.8% in the test with U251 CNS; 75.1% in the test with PC-3 prostate; 80.4% in the test with UACC-62 melanoma; 91.9% in the test on LOX IMVI melanoma; 111% with SK-MEL-28 melanoma.

On to `Cc1cc(N2CCOCC2)nc(N[C@@H]2CCC[C@H](Nc3ccnc4cc(Cl)ccc34)C2)n1`, for which the growth with DU-145 prostate is 26.2%; in the test on MALME-3M melanoma it was -75.3% (active); in the test with MDA-MB-231 breast, -53.7% (active); in the test with RXF 393 renal it was -57.6% (active); with SF-268 CNS, 19.1%; in the test with SF-295 CNS, -66.2% (active). The growth is -79.7% (active) in the test with SF-539 CNS; -86.4% (active) in the test on UACC-257 melanoma; -86.7% (active) in the test with M14 melanoma; -43.5% (active) with HCT-15 colon; -52.9% (active) with HT29 colon; -37.3% (active) in the test with SNB-75 CNS. Also, the growth in the test with SNB-19 CNS was 34.8%; in the test with U251 CNS, -57.3% (active); in the test on PC-3 prostate, 9.75% (active); in the test with UACC-62 melanoma, -79.7% (active); in the test on LOX IMVI melanoma, -77.3% (active); in the test with SK-MEL-28 melanoma it was -74.3% (active).

For the compound `NC(=NC1C2CC3CC(C2)CC1C3)Nc1ccc(I)cc1` (stereo not given), the growth in the test on DU-145 prostate was 20.4%; with MALME-3M melanoma, -17% (active); in the test with MDA-MB-231 breast, 41.8%; in the test on RXF 393 renal, 85.8%; in the test with SF-268 CNS, 40.7%; in the test with SF-295 CNS it was 10.7%. For the same compound, the growth is 32% with SF-539 CNS; 0.379% (active) in the test on UACC-257 melanoma; 2.98% (active) with M14 melanoma; 43.9% with HCT-15 colon; 9.6% (active) in the test with HT29 colon; 57.1% with SNB-75 CNS. Moreover, the growth with SNB-19 CNS was 27.5%; in the test on U251 CNS, 50.4%; in the test on PC-3 prostate it was 36.9%; in the test on LOX IMVI melanoma, 61.9%.
